{
  "source": "PubChem BioAssay (NCI)",
  "note": "Compounds without any hit were thinned out: in the full panel of roughly 83,000, 20% have a hit.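 Interpretation: 100, growth as untreated; towards 0, rising growth inhibition; 0, no net growth; 0 to -100, cell death. Compounds scoring below 10 were considered active.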 A number with no mark means an inactive call. Calls of active or inactive are those of the source.",
  "data": [
    {"test_system": "MDA-MB-468 breast", "assay": "NCI-60 one-dose screen, 48 h (100 = growth as untreated, 0 = no growth, -100 = all killed)", "conditions": "10 µM unless noted", "values": [
      {"smiles": "CC1=Nc2cnc(Nc3ccc(OCCN4CCCCC4)cc3)nc2Nc2ccccc21", "growth": "63.4%"},
      {"smiles": "C=CCn1c(SCC(=O)Nc2ccc(C(=O)/C=C/c3cc(OC)c(OC)c(OC)c3)cc2)nnc1-c1c[nH]c2ccccc12", "growth": "37%"},
      {"smiles": "CN1CCN(Cc2ccc(NC(=O)c3cncc(C#Cc4cncn5ccnc45)c3)cc2C(F)(F)F)CC1", "growth": "125%"},
      {"smiles": "CCCCNC(=O)Oc1ccc(/C(=C(/C)Cc2ccc(OC)cc2)c2ccc(OCCN3CCCC3)cc2)cc1", "growth": "53.5%"},
      {"smiles": "CCCCCCCCCC1=NC(C)(C)CN1C(C)(C)CO", "growth": "70.3%"},
      {"smiles": "CCSc1nnc2n(Cc3ccccc3)c(=O)c3c(C)c(C(N)=O)sc3n12", "growth": "101%"},
      {"smiles": "CN1CCN(Cc2ccc(NC(=O)c3cnc(F)c(C#Cc4cnc(N)c5ncccc45)c3)cc2C(F)(F)F)CC1", "growth": "-5.56% (active)"},
      {"smiles": "CN(C)CCCNC(=O)c1cncnc1Nc1ccc(OCc2cccc(F)c2)c(Cl)c1", "growth": "-7.83% (active)"},
      {"smiles": "O=C(/C(=C\\c1c(-c2ccccc2)[nH]c2ccccc12)S(=O)(=O)c1ccccc1)c1ccccc1", "growth": "32.9%"},
      {"smiles": "Cc1cc(N/N=C/c2nc(-c3ccc(Br)cc3)oc2C)c2cc(Cl)ccc2n1", "growth": "25.8%"},
      {"smiles": "Cc1ccc(C2=NNC(c3sc(Cl)nc3Cl)C2)cc1", "note": "(centres undefined)", "growth": "93.5%"},
      {"smiles": "CN(CC(=O)N(Cc1ccc(C2CCCCC2)cc1)c1ccc(C(=O)NO)cc1)S(=O)(=O)c1c(F)c(F)c(F)c(F)c1F", "growth": "-36.3% (active)"},
      {"smiles": "CCCCNCC(O)c1cc2c(Cl)cc(Cl)cc2c2cc(C(F)(F)F)ccc12", "note": "(centres undefined)", "growth": "-86.2% (active)"},
      {"smiles": "C[C@H]1[C@H](C)CC[C@]2(COC(=O)c3cccnc3)CC[C@]3(C)C(=CC[C@@H]4[C@@]5(C)CCCNC(C)(C)[C@@H]5CC[C@]43C)[C@H]12", "growth": "42.5%"},
      {"smiles": "C#CCOc1cccc(Nc2ncnc3ccc(NC(=O)CCl)cc23)c1", "growth": "-54% (active)"},
      {"smiles": "FC(F)(F)Oc1ccc2nc3nc4ccc[nH]c4cc3c2c1", "growth": "-25.5% (active)"},
      {"smiles": "C#CCOc1cccc(Nc2ncnc3ccc(NC(=O)C=C)cc23)c1", "growth": "-25.7% (active)"},
      {"smiles": "COc1cc(/C=C/C(=O)c2c(-c3ccc(F)cc3)nc3sc(C)nn23)cc(OC)c1OC", "growth": "23.9%"},
      {"smiles": "Cc1ccccc1C[P+](c1ccccc1)(c1ccccc1)c1ccccc1", "growth": "-17.6% (active)"},
      {"smiles": "COc1ccc(-c2nc(-c3nc4cc(C)c(C)cc4[nH]3)cc3c2[nH]c2ccccc23)cc1", "growth": "-27.7% (active)"},
      {"smiles": "CS(=O)(=O)c1ccc(C(=O)N2N=C(c3ccccc3)CC2c2ccc3c(c2)OCO3)cc1", "note": "(centres undefined)", "growth": "90.1%"},
      {"smiles": "CCN(CC)N=Nc1nn(C(=O)Nc2ccc(Cc3ccccc3)cc2)c2ccc(Cl)cc12", "growth": "101%"},
      {"smiles": "Oc1cccc(Nc2nc(-c3ccccn3)cs2)c1", "growth": "110%"},
      {"smiles": "C=C(C)[C@@H]1CC[C@]2(C)[C@H](CC[C@@H]3[C@H]4[C@H]5OC[C@@]4(CCC5(C)C)CC[C@]32C)[C@@]1(C)CCCN", "growth": "-68.2% (active)"},
      {"smiles": "Cn1ccnc1C(=O)/C=C/c1ccc(C(=O)Nc2ccc(F)cc2)cc1", "growth": "14.9%"},
      {"smiles": "O=S(=O)(NCCCNc1nccc(-c2[nH]c(-c3ccccc3)nc2-c2ccc(F)c(O)c2)n1)c1ccccc1", "growth": "88.3%"},
      {"smiles": "CCOC(=O)C/C(C)=N\\O", "growth": "98.2%"},
      {"smiles": "OCCOCC(F)(F)F", "growth": "106%"},
      {"smiles": "O=C(O)c1ccc(=O)[nH]n1", "growth": "123%"},
      {"smiles": "CCOC(=O)c1nc2c3ccccc3cnn2c1C(=O)c1ccc(OC)cc1", "growth": "105%"},
      {"smiles": "CC(C)[C@H](CN)NC[C@H](C)NS(=O)(=O)c1ccc(C(C)(C)C)cc1", "growth": "86.5%"},
      {"smiles": "c1nc(SC2=NCCN2)c2[nH]cnc2n1", "growth": "14.7%"},
      {"smiles": "O=C(CNc1ccc(Cl)cc1)Nc1ccc(-c2nc3ccccc3s2)cc1", "growth": "-11.2% (active)"},
      {"smiles": "COc1ccc(/C=C2/CN(C(=O)c3ccc(C)cc3)C/C(=C\\c3ccc(OC)cc3)C2=O)cc1", "growth": "74.1%"},
      {"smiles": "NC(=O)C1CC2C=CC1C2", "note": "(centres undefined)", "growth": "109%"},
      {"smiles": "COc1ccc(C2Nc3nc(SC)nc(N)c3N=C3c4ccccc4CCC32)cc1", "note": "(centres undefined)", "growth": "102%"},
      {"smiles": "O=C(Cn1cc(-c2ccccc2)nn1)Nc1nc(-c2ccc(Cl)cc2)cs1", "growth": "92.6%"},
      {"smiles": "CC(=O)Nc1ccc2c(c1)Cc1c(F)cccc1-2", "growth": "8.46% (active)"},
      {"smiles": "CCCCCCCCCCCCOB(OCCCCCCCCCCCC)OCCCCCCCCCCCC", "growth": "99.2%"}
    ]}
  ]
}
